From PubChem BioAssay (NCI)
This is part of a sample that, as a whole, favours compounds with a hit. Of some 79,000 tested, about 15% had one in any assay. No stated cut-off is given here; in the data, active means growth inhibition above about 70%; inactive means the rest.

Columns and labels:
[1] = NCI Yeast Anticancer Drug Screen. Data for the rad50 strain (AID 155);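 further: 0% = growth of vehicle-only cultures of the same strain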; conditions: S. cerevisiae rad50 strain growth inhibition; at 50.0 µM; hits give high values
How it was run: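 Growth of the mutant yeast was measured after compound exposure and referenced to vehicle-treated cultures.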

[2] = NCI Yeast Anticancer Drug Screen. Data for the mec2-1 strain (AID 157); conditions: S. cerevisiae mec2-1 strain, at 50.0 µM, hits give high values
How it was run: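 mec2-1 yeast strain, carrying an alteration in DNA damage repair or cell cycle control, was exposed to compounds; growth inhibition was measured relative to vehicle-treated controls.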

[3] = NCI Yeast Anticancer Drug Screen. Data for the sgs1 mgt1 strain (AID 161);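 further: 0% = growth of cultures given vehicle only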; conditions: S. cerevisiae sgs1 mgt1 strain, at 50.0 µM, hits give high values
How it was run: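 This yeast growth screen uses a strain with defined DNA-repair lesions; compound-treated growth is compared with vehicle-treated growth.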

[4] = NCI Yeast Anticancer Drug Screen. Data for the cln2 rad14 strain (AID 165);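 further: 0% = growth equal to vehicle treated cultures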; conditions: S. cerevisiae cln2 rad14 strain, at 50.0 µM, hits give high values
How it was run: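 Yeast carrying cln2 and rad14 alterations (cell cycle control and DNA damage repair) were exposed to compounds. Growth inhibition was measured against vehicle-treated controls.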

[5] = NCI Yeast Anticancer Drug Screen. Data for the bub3 strain (AID 167); conditions: S. cerevisiae bub3 mutant strain, at 50.0 µM, hits give high values
How it was run: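 Whole-cell yeast assay. The mutant strain was incubated with compounds, and growth inhibition was determined by comparison with vehicle-treated cells.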

[6] = NCI Yeast Anticancer Drug Screen. Data for the mlh1 rad18 strain (AID 175); conditions: S. cerevisiae mlh1 rad18 strain growth inhibition; at 50.0 µM; hits give high values
How it was run: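 Growth inhibition of the yeast strain was measured after compound exposure and expressed relative to vehicle-treated controls. The strain carries defined defects in DNA damage repair.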

Measured: growth inhibition

COc1ccc2c(c1)NC(c1ccccc1C(=O)O)c1cccn1-2 (stereo not given)
inactive: [1] 0.55% | [2] -20.9% | [3] 12.3% | [4] 5.75% | [5] 23.6% | [6] 5.6%

O=c1ccc2c(O)cc(O)cc2o1
inactive: [1] -8.9% | [2] -5.9% | [3] -13.7% | [4] 5.05% | [5] 8.35% | [6] -8.5%

CC(=O)OCC1OC(OCC[N+](C)(C)C)C(OC(C)=O)C(OC(C)=O)C1OC(C)=O (stereo not given)
inactive: [1] -1.65% | [2] 14.9% | [3] -15.6% | [4] -2.4% | [5] -7.35% | [6] 15.3%

C(=N/Nc1ccccn1)/NN/C=N/Nc1ccccn1
inactive: [1] -7.6% | [2] 6.25% | [3] -3.8% | [4] 7.1% | [5] -2.45% | [6] -4.9%

COc1ccc(-c2c3nc(c(-c4ccc(OC)cc4)c4[n-]c(c(-c5ccc(OC)cc5)c5nc(c(-c6ccc(OC)cc6)c6[n-]c2c2ccccc62)-c2ccccc2-5)c2ccccc42)-c2ccccc2-3)cc1.[Zn+2]
inactive: [1] -21.1% | [2] -18.7% | [3] -29.9% | [4] 6.75% | [5] 16.6% | [6] -22.1%

Cc1ccc(NC(=O)C2c3ccccc3-c3ccccc32)cc1
inactive: [1] 39.4% | [2] 16.6% | [3] 16.9% | [4] -8.35% | [5] 10.9% | [6] 21.1%

O=C(O)c1ccoc1-c1ccccc1
inactive: [1] 12.7% | [2] -6.05% | [3] 10.7% | [4] -26.9% | [5] -7.55% | [6] 22.2%

CCCCCCOC(=O)C[C@H]1C[C@H](C(=O)OCCCCCC)C1(C)C
inactive: [1] -4.45% | [2] -15.6% | [3] 1.8% | [4] -36.6% | [5] -21.1% | [6] -7.3%

Cc1ccc(S(=O)(=O)NCCC(=O)O)cc1
inactive: [1] -1.75% | [2] -11.1% | [3] -9.65% | [4] -9.3% | [5] -3.3% | [6] -4.85%

Cc1cc(=O)n2nc(SCc3ccccc3)sc2n1
inactive: [1] 11.3% | [2] 8.2% | [3] 28.9% | [4] 1.9% | [5] 3.5% | [6] -8.95%

O=C(NC(Cc1ccc(O)cc1)C(=O)O)SCc1ccccc1 (stereo not given)
inactive: [1] -25.6% | [2] 21% | [3] 22.9% | [4] -52.5% | [5] 22.9% | [6] -12%

N#Cc1c2ccccc2c(C#N)c2ccccc12
inactive: [1] -4.5% | [2] -8.15% | [3] 1.9% | [4] -25.7% | [5] 1.3% | [6] -12.3%

O=C(c1ccccc1)C1Nc2ccc(Cl)cc2C2C=CCC12 (stereo not given)
inactive: [1] -1.2% | [2] -7.75% | [3] 6.4% | [4] -7.95% | [5] -0.35% | [6] 14.8%

Nc1ccnc2n[nH]nc12
inactive: [1] -3.7% | [2] -2% | [3] -19.1% | [4] -9.05% | [5] 5.05% | [6] -26.8%

CC1(c2ccc(Cl)cc2)NC(=O)N(CC(=O)Nc2ccccc2)C1=O (stereo not given)
inactive: [1] 7.1% | [2] 13.9% | [3] 2.65% | [4] -7.95% | [5] -12.1% | [6] 14.2%

COc1n[nH]c(N)n1
inactive: [1] 8.3% | [2] 12.8% | [3] 3.8% | [4] 22.8% | [5] 25.6% | [6] 20.2%

Cn1c(=O)c2c(ncn2CCNC(c2ccccc2)c2cccc(Cl)c2)n(C)c1=O (stereo not given)
inactive: [1] 6% | [2] -8.05% | [3] 4.35% | [4] -8.3% | [5] 0.8% | [6] 12.8%

O=C(NC1CCCCC1)C(c1ccccc1)c1ccccc1
inactive: [1] 8.85% | [2] -3.3% | [3] 0.4% | [4] -18.7% | [5] 1.85% | [6] -10.9%

CCOC(=O)Nc1ccc(F)cc1F
inactive: [1] -62.1% | [2] -10.6% | [3] -2.75% | [4] -10.5% | [5] 8.65% | [6] 14.4%

CCCCC(=O)C(CC)(c1ccccc1)N(C)C (stereo not given)
inactive: [1] -11.7% | [2] -31.1% | [3] -9.4% | [4] -21.2% | [5] -2.35% | [6] -17.9%
